The source of these data is PubChem BioAssay AID651871 (Sanford-Burnham Center for Chemical Genomics, 2012).

This assay has as its system HL-1. The assay can be described thus: protection of cardiomyocytes from stress damage, SAR follow-up, cell-based, panel, H9c2 and HL-1, ATP luminescence, set 2 (AID 651871).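 Also: cells exposed to stressor for 2 h before ATP readout; reference of the scale not given here.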 Particulars: H9c2/HL-1 cardiomyocytes, 2-deoxyglucose stress, with 2-deoxyglucose, run 16, at 79 µM (top of the series).
Turning to `CCOC(=O)c1cccc(NC(=O)CNC(=O)c2cc(-c3cc(OC)c(OC)c(OC)c3)nc3ccccc23)c1`, the activity (protection/inhibition) amounted to 130%.

For the compound `COc1ccc2c(c1OC)C(=O)N1c3ccccc3C(=O)N(Cc3cccc(Cl)c3Cl)C21` (stereo not drawn), the activity (protection/inhibition) was -9.37%. As to `COc1ccc2nc(-c3cc(OC)c(OC)c(OC)c3)cc(C(=O)NCC(=O)Nc3ccc(C(C)=O)cc3)c2c1`, the activity (protection/inhibition) came to 84.4%.
